Hit rate of the full screen: of about 5,500 compounds, about 2,000 (36%) were called active. Inconclusive results (about 18%) are left out. Rule as the data show it: active = normalized growth mostly below about 0.91 (no sharp cut-off); inconclusive = no clear call, values can overlap the other calls; inactive = mostly above about 0.92. The list shows a part of the results.
Test: chemical genetic growth profiling, strain panel (AID 1159580);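 also: tested at 20 µM; growth read once vehicle control cultures reached saturation at 30 °C; 1 = growth at the plate median or of vehicle wells; lower values mean less growth of the strain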
Conditions: S. cerevisiae deletion strains, growth OD

Measured: normalized growth

OC(COc1ccc(F)cc1)(c1ccc(Cl)cc1)c1ccc(Cl)cc1
inactive: locus YAR019C, strain CDC15, stronger effect = lower value 0.991 | locus YBL105C, strain PKC1, stronger effect = lower value 0.985 | locus YBR135W, strain CKS1, stronger effect = lower value 0.984 | locus YBR136W, strain MEC1, stronger effect = lower value 1 | locus YBR160W, strain CDC28, stronger effect = lower value 0.982 | locus YDL017W, strain CDC7, stronger effect = lower value 0.988 | locus YDL028C, strain MPS1, stronger effect = lower value 0.985 | locus YDL101C, strain DUN1, stronger effect = lower value 0.974 | locus YDL108W, strain KIN28, stronger effect = lower value 0.978 | locus YDL132W, strain cdc53, stronger effect = lower value 0.987 | locus YDL214C, strain PRR2, stronger effect = lower value 0.985 | locus YDR052C, strain DBF4, stronger effect = lower value 0.989 | locus YDR054C, strain cdc34, stronger effect = lower value 0.993 | locus YDR226W, strain ADK1, stronger effect = lower value 0.983 | locus YDR477W, strain SNF1, stronger effect = lower value 0.996 | locus YER123W, strain YCK3, stronger effect = lower value 0.96 | locus YER133W, strain GLC7, stronger effect = lower value 0.987 | locus YFL009W, strain cdc4, stronger effect = lower value 0.993 | locus YFL029C, strain CAK1, stronger effect = lower value 0.988 | locus YFR003C, strain YPI1, stronger effect = lower value 0.989 | locus YFR019W, strain FAB1, stronger effect = lower value 1 | locus YFR028C, strain CDC14, stronger effect = lower value 0.986 | locus YGR040W, strain KSS1, stronger effect = lower value 0.981 | locus YGR052W, strain FMP48, stronger effect = lower value 1.08 | locus YGR092W, strain DBF2, stronger effect = lower value 0.962 | locus YHR030C, strain SLT2, stronger effect = lower value 1.07 | locus YHR079C, strain IRE1, stronger effect = lower value 1.08 | locus YHR082C, strain KSP1, stronger effect = lower value 1.07 | locus YHR205W, strain SCH9, stronger effect = lower value 0.964 | locus YIL147C, strain SLN1, stronger effect = lower value 0.98 | locus YJL095W, strain BCK1, stronger effect = lower value 1.08 | locus YJL128C, strain PBS2, stronger effect = lower value 0.939 | locus YJL157C, strain FAR1, stronger effect = lower value 0.988 | locus YJR016C, strain ILV3, stronger effect = lower value 0.984 | locus YJR066W, strain TOR1 (second series), stronger effect = lower value 0.971 | locus YJR066W, strain TOR1, stronger effect = lower value 1.12 | locus YKL048C, strain ELM1, stronger effect = lower value 0.984 | locus YKL067W, strain YNK1, stronger effect = lower value 0.988 | locus YKL101W, strain HSL1, stronger effect = lower value 0.98 | locus YKL193C, strain SDS22, stronger effect = lower value 0.991 | locus YKL203C, strain TOR2, stronger effect = lower value 1.08 | locus YLR113W, strain HOG1, stronger effect = lower value 0.957 | locus YLR133W, strain CKI1, stronger effect = lower value 0.989 | locus YLR403W, strain SFP1, stronger effect = lower value 1 | locus YML070W, strain DAK1, stronger effect = lower value 0.99 | locus YMR001C, strain CDC5, stronger effect = lower value 0.984 | locus YMR205C, strain PFK2 (second series), stronger effect = lower value 0.995 | locus YMR277W, strain FCP1, stronger effect = lower value 0.992 | locus YNL006W, strain LST8, stronger effect = lower value 0.998 | locus YNL020C, strain ARK1, stronger effect = lower value 0.988 | locus YNL161W, strain CBK1, stronger effect = lower value 0.988 | locus YNL183C, strain NPR1, stronger effect = lower value 1.09 | locus YNL207W, strain RIO2, stronger effect = lower value 0.997 | locus YNL222W, strain SSU72, stronger effect = lower value 0.991 | locus YNL307C, strain MCK1 (second series), stronger effect = lower value 0.981 | locus YOL078W, strain AVO1, stronger effect = lower value 0.994 | locus YOL136C, strain PFK27, stronger effect = lower value 0.966 | locus YOR061W, strain CKA2, stronger effect = lower value 0.988 | locus YOR119C, strain RIO1, stronger effect = lower value 1.02 | locus YOR231W, strain MKK1, stronger effect = lower value 1.06 | locus YOR329C, strain SCD5, stronger effect = lower value 0.984 | locus YPL031C, strain PHO85, stronger effect = lower value 0.981 | locus YPL153C, strain RAD53, stronger effect = lower value 0.984 | locus YPL204W, strain HRR25, stronger effect = lower value 0.986 | locus YPL209C, strain IPL1, stronger effect = lower value 0.992 | locus YPL256C, strain CLN2, stronger effect = lower value 1.07 | locus YPR025C, strain CCL1, stronger effect = lower value 0.992 | locus YPR106W, strain ISR1, stronger effect = lower value 0.983 | locus YPR111W, strain DBF20, stronger effect = lower value 0.984 | strain NNK1, stronger effect = lower value 0.992 | strain TSCII, stronger effect = lower value 0.991
